Laboratory results taken from PubChem BioAssay AID1159580 (chemical genetic matrix, 2015).
About 2,000 (36%) of roughly 5,500 compounds were called active. Inconclusive results (about 18%) are left out. Cut-off read from the data, not from the text of the source: active = normalized growth mostly below about 0.91 (no sharp cut-off); inconclusive = no clear call, values can overlap the other calls; inactive = mostly above about 0.92. This is one part of the list.

Assay: chemical genetic growth profiling, strain panel (AID 1159580);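 note: tested at 20 µM; growth read once vehicle control cultures reached saturation at 30 °C; 1 = growth at the plate median or of vehicle wells; lower values mean less growth of the strain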
Details: growth OD

Measured: normalized growth

CNc1ccc(C(=O)CC(O)CCC(C)C2OC(=O)CC(O)CC(=O)CC(O)CC(O)CC(O)CC(O)CC3(O)CC(O)C(C(=O)OC)C(CC(OC4OC(C)C(O)C(N)C4O)/C=C/C=C/C=C/C=C/C=C/C=C/C=C/C2C)O3)cc1 (stereo unspecified)
inactive: S. cerevisiae deletion strains, locus YOL012C, strain htz1 0.225
active: S. cerevisiae deletion strains, locus YAL013W, strain DEP1, stronger effect = lower value 0.0566 | S. cerevisiae deletion strains, locus YBR021W, strain FUR4, stronger effect = lower value 0.0931 | S. cerevisiae deletion strains, locus YBR229C, strain ROT2, stronger effect = lower value 0.0524 | S. cerevisiae deletion strains, locus YCL029C, strain bik1, stronger effect = lower value 0.0837 | S. cerevisiae deletion strains, locus YDL035C, strain GPR1, stronger effect = lower value 0.0535 | S. cerevisiae deletion strains, locus YDL074C, strain BRE1, stronger effect = lower value 0.0938 | S. cerevisiae deletion strains, locus YDL101C, strain DUN1, stronger effect = lower value 0.0651 | S. cerevisiae deletion strains, locus YDL134C, strain PPH21, stronger effect = lower value 0.0946 | S. cerevisiae deletion strains, locus YDL185W, strain tfp1, stronger effect = lower value 0.056 | S. cerevisiae deletion strains, locus YDL192W, strain arf1, stronger effect = lower value 0.0619 | S. cerevisiae deletion strains, locus YDR101C, strain arx1, stronger effect = lower value 0.0612 | S. cerevisiae deletion strains, locus YDR150W, strain NUM1, stronger effect = lower value 0.0603 | S. cerevisiae deletion strains, locus YDR162C, strain NBP2, stronger effect = lower value 0.0526 | S. cerevisiae deletion strains, locus YDR318W, strain mcm21, stronger effect = lower value 0.0791 | S. cerevisiae deletion strains, locus YDR388W, stronger effect = lower value 0.0583 | S. cerevisiae deletion strains, locus YDR502C, strain sam2, stronger effect = lower value 0.0726 | S. cerevisiae deletion strains, locus YEL061C, strain CIN8, stronger effect = lower value 0.133 | S. cerevisiae deletion strains, locus YER110C, stronger effect = lower value 0.11 | S. cerevisiae deletion strains, locus YER155C, strain BEM2, stronger effect = lower value 0.0648 | S. cerevisiae deletion strains, locus YER167W, strain BCK2, stronger effect = lower value 0.0539 | S. cerevisiae deletion strains, locus YGL078C, strain dbp3, stronger effect = lower value 0.0564 | S. cerevisiae deletion strains, locus YGL086W, strain mad1, stronger effect = lower value 0.0591 | S. cerevisiae deletion strains, locus YGL248W, strain PDE1, stronger effect = lower value 0.11 | S. cerevisiae deletion strains, locus YGR078C, strain PAC10, stronger effect = lower value 0.0538 | S. cerevisiae deletion strains, locus YGR135W, strain pre9, stronger effect = lower value 0.0705 | S. cerevisiae deletion strains, locus YGR229C, strain SMI1, stronger effect = lower value 0.0606 | S. cerevisiae deletion strains, locus YGR252W, strain gcn5, stronger effect = lower value 0.194 | S. cerevisiae deletion strains, locus YHR030C, strain SLT2, stronger effect = lower value 0.0491 | S. cerevisiae deletion strains, locus YHR079C, strain IRE1 (second series), stronger effect = lower value 0.0787 | S. cerevisiae deletion strains, locus YHR094C, strain hxt1, stronger effect = lower value 0.119 | S. cerevisiae deletion strains, locus YHR129C, strain ARP1, stronger effect = lower value 0.0557 | S. cerevisiae deletion strains, locus YHR200W, strain rpn10, stronger effect = lower value 0.0615 | S. cerevisiae deletion strains, locus YIL066C, strain RNR3, stronger effect = lower value 0.12 | S. cerevisiae deletion strains, locus YIL073C, strain SPO22, stronger effect = lower value 0.63 | S. cerevisiae deletion strains, locus YIL125W, strain kgd1, stronger effect = lower value 0.0582 | S. cerevisiae deletion strains, locus YIR030C, strain dcg1, stronger effect = lower value 0.0683 | S. cerevisiae deletion strains, locus YJL095W, strain BCK1, stronger effect = lower value 0.0555 | S. cerevisiae deletion strains, locus YJL134W, strain LCB3, stronger effect = lower value 0.0513 | S. cerevisiae deletion strains, locus YJL168C, strain set2, stronger effect = lower value 0.119 | S. cerevisiae deletion strains, locus YJL187C, strain SWE1 (second series), stronger effect = lower value 0.0564 | S. cerevisiae deletion strains, locus YJR043C, strain POL32, stronger effect = lower value 0.0719 | S. cerevisiae deletion strains, locus YJR075W, strain HOC1, stronger effect = lower value 0.0687 | S. cerevisiae deletion strains, locus YKL009W, strain mrt4, stronger effect = lower value 0.0698 | S. cerevisiae deletion strains, locus YKL068W, stronger effect = lower value 0.0536 | S. cerevisiae deletion strains, locus YKL085W, strain MDH1 (second series), stronger effect = lower value 0.0497 | S. cerevisiae deletion strains, locus YKL085W, strain MDH1, stronger effect = lower value 0.0497 | S. cerevisiae deletion strains, locus YKL190W, strain CNB1, stronger effect = lower value 0.0588 | S. cerevisiae deletion strains, locus YKR001C, strain vps1, stronger effect = lower value 0.0648 | S. cerevisiae deletion strains, locus YLR039C, strain RIC1, stronger effect = lower value 0.0872 | S. cerevisiae deletion strains, locus YLR058C, strain SHM2, stronger effect = lower value 0.0574 | S. cerevisiae deletion strains, locus YLR102C, strain apc9, stronger effect = lower value 0.0963 | S. cerevisiae deletion strains, locus YLR262C, strain YPT6, stronger effect = lower value 0.0942 | S. cerevisiae deletion strains, locus YLR268W, strain sec22, stronger effect = lower value 0.0696 | S. cerevisiae deletion strains, locus YLR330W, strain CHS5, stronger effect = lower value 0.0514 | S. cerevisiae deletion strains, locus YLR342W, strain FKS1 (second series), stronger effect = lower value 0.0823 | S. cerevisiae deletion strains, locus YLR371W, strain rom2, stronger effect = lower value 0.0741 | S. cerevisiae deletion strains, locus YLR418C, strain cdc73, stronger effect = lower value 0.0943 | S. cerevisiae deletion strains, locus YML016C, strain PPZ1, stronger effect = lower value 0.136 | S. cerevisiae deletion strains, locus YML032C, strain rad52, stronger effect = lower value 0.0764 | S. cerevisiae deletion strains, locus YML124C, strain tub3, stronger effect = lower value 0.0593 | S. cerevisiae deletion strains, locus YMR078C, strain ctf18, stronger effect = lower value 0.0766 | S. cerevisiae deletion strains, locus YMR223W, strain ubp8, stronger effect = lower value 0.0693 | S. cerevisiae deletion strains, locus YMR263W, strain SAP30, stronger effect = lower value 0.0638 | S. cerevisiae deletion strains, locus YMR307W, strain GAS1, stronger effect = lower value 0.109 | S. cerevisiae deletion strains, locus YNL067W, strain RPL9B, stronger effect = lower value 0.0557 | S. cerevisiae deletion strains, locus YNL128W, strain TEP1, stronger effect = lower value 0.0601 | S. cerevisiae deletion strains, locus YNL153C, strain GIM3, stronger effect = lower value 0.0467 | S. cerevisiae deletion strains, locus YNL233W, strain BNI4, stronger effect = lower value 0.0536 | S. cerevisiae deletion strains, locus YNL250W, strain rad50, stronger effect = lower value 0.0761 | S. cerevisiae deletion strains, locus YNL271C, strain bni1, stronger effect = lower value 0.0615 | S. cerevisiae deletion strains, locus YNL298W, strain CLA4, stronger effect = lower value 0.0597 | S. cerevisiae deletion strains, locus YNL307C, strain MCK1, stronger effect = lower value 0.0706 | S. cerevisiae deletion strains, locus YNL322C, strain KRE1, stronger effect = lower value 0.0507 | S. cerevisiae deletion strains, locus YNR052C, strain pop2, stronger effect = lower value 0.0636 | S. cerevisiae deletion strains, locus YOL006C, strain TOP1, stronger effect = lower value 0.132 | S. cerevisiae deletion strains, locus YOL147C, strain pex11, stronger effect = lower value 0.0576 | S. cerevisiae deletion strains, locus YOR061W, strain CKA2, stronger effect = lower value 0.0583 | S. cerevisiae deletion strains, locus YOR069W, strain VPS5, stronger effect = lower value 0.0477 | S. cerevisiae deletion strains, locus YOR136W, strain idh2, stronger effect = lower value 0.074 | S. cerevisiae deletion strains, locus YOR144C, strain elg1, stronger effect = lower value 0.0585 | S. cerevisiae deletion strains, locus YOR184W, strain ser1, stronger effect = lower value 0.075 | S. cerevisiae deletion strains, locus YOR316C, strain cot1, stronger effect = lower value 0.1 | S. cerevisiae deletion strains, locus YPL055C, strain LGE1, stronger effect = lower value 0.0726 | S. cerevisiae deletion strains, locus YPL241C, strain CIN2, stronger effect = lower value 0.0521 | S. cerevisiae deletion strains, locus YPR119W, strain clb2, stronger effect = lower value 0.0662 | S. cerevisiae deletion strains, locus YPR141C, strain kar3, stronger effect = lower value 0.0657 | S. cerevisiae deletion strains, locus YPR163C, strain tif3, stronger effect = lower value 0.0749 | S. cerevisiae deletion strains, locus YPR167C, strain met16, stronger effect = lower value 0.0645 | S. cerevisiae deletion strains, strain wtn01, stronger effect = lower value 0.061 | S. cerevisiae strains, strain wild type, stronger effect = lower value 0.0494
